The list is not random: actives were taken first. Their share in the collection is about 3.5%.
GPR151 ag: activates the human receptor GPR151; Q8TDV0; PathHunter beta-arrestin GPR151 cells, luminescence; activation, % at 11.2 µM; 650,000 tested, 1% active; in the data active = activation above about 4.9%;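 also: 0% = median of compound wells and 100% = cells with positive control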
MITF primary: human MITF inhibition, primary screen. AlphaScreen MITF homodimerization, bead proximity signal. inhibition, % at 2.6 µM. 650,000 tested, 0.91% active; in the data active = inhibition above about 50%;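 also: 0% = vehicle wells with protein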
Target sequence (O75030 whole entry, looked up): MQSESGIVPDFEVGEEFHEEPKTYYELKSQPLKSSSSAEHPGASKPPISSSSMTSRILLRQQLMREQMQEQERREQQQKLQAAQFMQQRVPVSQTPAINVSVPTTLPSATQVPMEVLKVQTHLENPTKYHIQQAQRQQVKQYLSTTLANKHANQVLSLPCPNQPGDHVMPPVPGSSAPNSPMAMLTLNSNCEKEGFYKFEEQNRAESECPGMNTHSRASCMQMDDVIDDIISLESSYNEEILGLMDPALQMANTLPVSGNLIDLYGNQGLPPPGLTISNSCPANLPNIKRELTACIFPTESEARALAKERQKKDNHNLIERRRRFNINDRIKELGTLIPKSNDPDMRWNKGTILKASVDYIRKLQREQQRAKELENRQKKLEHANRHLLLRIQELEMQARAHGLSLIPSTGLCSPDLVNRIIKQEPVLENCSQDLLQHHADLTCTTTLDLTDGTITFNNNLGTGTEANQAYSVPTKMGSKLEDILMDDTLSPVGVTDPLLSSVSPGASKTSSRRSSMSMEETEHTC
TEAD-YAP inh: TEAD-YAP interaction inhibition. inhibition, % at 9.12 µM. AID 1259422. 640,000 tested, 1.4% active. HEK-TIYL cells, TEAD-Gal4/YAP UAS-luciferase luminescence; in the data active = inhibition above about 32%;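 also: 0% = median of test compound wells and 100% = reference inhibitor wells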
FBW7 activator: human FBW7 E3 ligase activation, primary screen; normalized activity (activation), % at 26.1 µM; AlphaScreen FBW7–phospho-cyclin E peptide binding, activator screen; 650,000 tested, 0.13% active; AID 1259310; in the data active = normalized activity above about 1.9%;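 also: purified mutant Fbw7 with reduced substrate affinity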
* hit, by the source's call.

SMILES	GPR151 ag	MITF primary	TEAD-YAP inh	FBW7 activator
CCOc1ccc(NC2=C(N3CCOCC3)C(=O)c3ccccc3C2=O)cc1	0.7	53.8*	-24.6	-0.2
COc1ccccc1C(=O)Nc1ccc2nc(SCC(=O)NCCOc3ccccc3)sc2c1	0.5	-1.6	52.8*	0.0
CC(=O)N1CCN(c2ccc3cccc(-c4ccc(F)cc4)c3n2)CC1	3.5	9.7	14.6	0.3
CC(=O)OC(C)(C)C#CCN1CCCCC1	1.9	6.0	7.3	-0.1
O=C(N/N=C/c1ccc(O)cc1O)c1ccc(I)cc1	2.8	29.2	45.5*	-0.2
CCC1Oc2ccc(C)cc2N(CC(=O)O)C1=O (stereo not given)	-0.1	1.8	0.6	-0.1
COc1ccc2nc3c(cc2c1)c(N)nn3C(=O)c1ccc(F)cc1	1.2	6.6	36.2*	0.1
COc1ccccc1NC(=O)CSc1nc2c(c(=O)[nH]1)CN(Cc1ccccc1)CC2	-0.5	10.0	4.4	0.7
NC(=O)/C(=N\O)c1nc(-c2ccc(Cl)cc2)cs1	-1.6	21.4	32.2*	0.1
Cc1cc(Cl)ccc1C(=O)C1CCCN(C(=O)CCn2ccnc2C)C1 (stereo not given)	0.0	6.5	-7.5	-0.1
CC(C)n1c(Nc2cccc(N(C)C)c2)nc2c(NCCO)ncnc21	1.1	6.0	-14.3	0.6
c1ccc2c(c1)CCCN2c1nc2ccccc2n2nnnc12	-1.4	-7.7	-28.6	0.2
Cc1nn(-c2ccccc2)c(C)c1/C=N/Nc1cccc(C(=O)O)c1	-1.4	7.1	42.5*	0.4
CCC(C)[C@@H](C(=O)O)N1Cc2ccccc2C1=O (stereo not given in full)	0.8	-12.3	-8.7	-0.1
Cc1cc(C)c(C(=O)/C=C/c2ccccc2F)c(=O)[nH]1	0.3	-19.7	66.2*	0.1
CNC(=O)c1cccnc1Nc1cc(NC(=O)Cc2ccc(OC)cc2)ncc1C(F)(F)F	2.7	-9.5	69.7*	-0.2
Cc1ccc(N2C(=O)CC(N3CCN(CCO)CC3)C2=O)cc1 (stereo not given)	-0.3	9.0	-2.5	0.2
Oc1ccc(CCNc2nc(N3CCC(N4CCOCC4)CC3)nc3nc[nH]c23)cc1	-0.3	-7.2	3.3	-0.2
O=C(N/N=C/c1ccc2ncccc2c1)c1ccco1	-8.8	10.8	41.1*	0.0
O=C(NCc1nnc(SCc2ccccc2F)o1)c1ccc(F)cc1	0.8	3.0	60.5*	0.1
O=C(Nn1cc(C(=O)Nc2ccc(F)c(Cl)c2)c2ccccc2c1=O)c1cnccn1	-1.3	15.5	16.8	0.0
Cc1cc(C(=O)NC2CC2)c2ccccc2n1	0.5	-1.8	2.3	0.0
CC1=C(C(=O)Nc2nc3ccc(Br)cc3s2)C(c2ccc([N+](=O)[O-])cc2)C2=C(CC(C)(C)CC2=O)N1 (stereo not given)	0.1	-9.0	-2.8	0.0
COC(=O)c1cc(COC(=O)/C=C/c2cnc3ccccc3n2)oc1C	0.6	0.1	6.8	0.0
COc1ccc(C(CC(=O)NCCN2CCOCC2)NS(=O)(=O)c2ccc(Cl)cc2)cc1 (stereo not given)	-0.6	23.2	5.5	0.4
SMILES	GPR151 ag	MITF primary	TEAD-YAP inh	FBW7 activator
CC(C)Oc1ccccc1/C=C1/SC(N2CCCC2)=NC1=O	-2.2	-6.0	38.1*	0.1
CC(=O)Nc1ccc(/C=c2\sc3nc4ccccc4n3c2=O)cc1	-0.2	11.2	57.0*	-0.1
O=C1C(C=NCc2cccnc2)=C(O)c2ccccc21	-0.4	5.3	38.5*	-0.3
Cc1ccc(S(=O)(=O)NCc2ccncc2)cc1C	1.7	4.4	41.0*	0.3
Cc1csc(Sc2ccc([N+](=O)[O-])cc2C(=O)O)n1	0.3	-8.0	-0.8	0.0
CCOc1cc(C#N)c(NC(=O)c2ccco2)cc1OCC	-0.2	1.9	52.1*	0.1
CC(Nc1ncnc2ccc(Br)cc12)c1ccccc1 (stereo not given)	-0.8	18.6	33.6*	0.0
O=C1C(=O)c2ncccc2-c2cccnc21	-0.2	57.2*	74.5*	-1.8
CCn1c(=O)c2c(nc3n(CCc4ccccc4)c(C)cn23)n(C)c1=O	3.4	2.3	-3.2	-0.2
O=C(Nc1ccc2c(c1)OCCO2)c1ccc(N2CC3CC(C2)c2cccc(=O)n2C3)c(NC(=O)c2ccc(Br)o2)c1 (stereo not given)	0.0	2.4	-12.8	0.0
O=C(COc1ccc(Cl)cc1Cl)Nc1cccc(C(=O)O)c1	-6.9	-13.6	97.2*	-0.1
COc1ccc(NC(=O)Cn2c(-n3nc(C)cc3C)nc(C)cc2=O)cc1	-0.6	-0.3	-11.2	-1.0
O=C(Nc1ccc(Br)cn1)c1ccccc1[N+](=O)[O-]	0.4	0.4	54.5*	-0.1
Clc1ccc(-c2cn3c4ccccc4n(CCN4CCCCC4)c3n2)cc1	0.4	-27.7	4.4	5.0*

Screens deposited in PubChem by The Scripps Research Institute Molecular Screening Center.
